VACV mCherry inh: inhibitors of vaccinia virus infection (mCherry reporter signal) | Vaccinia virus mCherry reporter infection, fluorescence | 0.63% of 310,000 active | Potency, µM (doses to about 36.5 µM), for inactives: at the highest dose activity change, negative = inhibition, most hits filed as inhibitors; calls by dose curve; tested in A549 cells; note: potency is the fitted concentration of half-maximal effect; % is set by controls: 0 for no effect and ±100 for the full control effect; nearly all actives have a fitted effect of over 35% in size
CHX counter: counter-screen for Shiga toxin inhibitors: cycloheximide protein synthesis inhibition; max response, %; AID 2314; 12% of 300,000 active; cell reporter, cycloheximide protein synthesis inhibition counterscreen; in the data active = max response mostly above about 13%, no sharp cut-off; inactive = mostly below about 14%; note: read at 38.3 µM for the half of the compounds with a filed dose; 0% is about no effect
MARV entry inh: blocks Marburg virus binding to or entry into cells | Potency, µM (top dose mostly 37.8 µM), for the others: top-dose activity change, negative = inhibition, hits mostly inhibitors | AID 540276 | 1.8% of 300,000 active | Marburg virus pseudotyped entry inhibition, cell reporter; calls by dose curve; tested in HEK293 cells; note: potency is the fitted concentration of half-maximal effect; % is set by controls: 0 for no effect and ±100 for the full control effect
LASV entry inh: Lassa virus entry inhibition. Potency, µM (titrated, usually from 37.9 µM), for inactives: at the top dose activity change, negative = inhibition, actives largely listed as inhibitors. Lassa virus pseudotype entry inhibition, cell reporter. 1.2% of 300,000 active. AID 540256; calls by dose curve; tested in HEK293 cells; note: potency is the fitted concentration of half-maximal effect; % is set by controls: 0 for no effect and ±100 for the full control effect; nearly all actives have a fitted effect of over 50% in size
Shiga toxin inh: inhibitors of Shiga toxin in Vero cells; AID 2315; inhibition, % at 38.7 µM; Vero cells, Shiga toxin protein synthesis inhibition reporter; 9.2% of 290,000 active; in the data active = inhibition mostly above about 28%, no sharp cut-off; inactive = mostly below about 43%; note: 0% is about no effect
VACV Venus inh: inhibitors of vaccinia virus (Venus reporter). Vaccinia virus Venus reporter expression, fluorescence. Potency, µM (doses to about 36.5 µM), without a hit: at the top dose activity change, negative = inhibition, most hits filed as inhibitors. 0.46% of 330,000 active. AID 720580; calls by dose curve; tested in A549 cells; note: potency is the fitted concentration of half-maximal effect; % is set by controls: 0 for no effect and ±100 for the full control effect; nearly all actives have a fitted effect of over 30% in size
An asterisk follows results filed as active; i = inactive; ? = inconclusive; / = no result given; [ ] = another dose, or the depositor's remark. Shown is part of a subset that was picked to be rich in hits.

SMILES	VACV mCherry inh	CHX counter	MARV entry inh	LASV entry inh	Shiga toxin inh	VACV Venus inh
CCOc1ccc(NC(=O)c2cnn3c2NC(c2cccc(OC)c2)=CC3c2ccccc2)cc1 (stereo unspecified)	?	/	/	?	/	-26%
CCN(C(=O)COC(=O)c1cccc(S(=O)(=O)N2CCOCC2)c1)C1CCS(=O)(=O)C1 (stereo unspecified)	-10%	/	?	23%	/	-9%
CCc1ccc(NS(=O)(=O)c2ccc3[nH]cc(C(=O)NCCCOC(C)C)c(=O)c3c2)cc1	-14%	/	14%[46.1 µM]	?	/	-9%
COc1cccc(-c2cc(C(F)(F)F)n3nc(C(=O)N4CCCCC4c4cccnc4)cc3n2)c1 (stereo unspecified)	i	19*	?	/	51*	-13%
COc1ccc2nc3sc(C(=O)N4CCN(c5ccccc5)CC4)cc3cc2c1	-14%	/	-14%[46.1 µM]	1%[46.1 µM]	/	-11%
COc1cc(/C=N/N2C(=O)c3ccccc3C2=O)ccc1O	0%	20*	-16%	21%	0	-17%
CN1C(=O)/C(=C2\SC(N3CCCCCC3)=NC2=O)c2ccccc21	/	20*	30%	?	32	/
O=C1c2[nH]nc(-c3ccccc3O)c2C(c2ccccc2)N1Cc1ccco1 (stereo unspecified)	-24%	-1	?	1.5µM*	-5	?
O=C(Cc1nc2ccccc2[nH]1)c1cccc([N+](=O)[O-])c1	/	38*	/	/	70*	/
O=S(=O)(c1ccc2c(c1)CCCC2)N1CCN(c2nc(-c3ccccc3)nc3ccccc23)CC1	-13%	/	/	/	/	-10%
COc1ccccc1CNC(=O)C(C)n1ccc2cc(S(=O)(=O)N3CCCC3)ccc21 (stereo unspecified)	-16%	/	/	3%[46.1 µM]	/	-16%
O=c1cc(-c2ccc(O)cc2)oc2ccc(O)cc12	?	55*	-17%[46.1 µM]	?	54*	-11%
O=C1c2ccccc2C(=O)N1Cc1ccccc1F	24%	-2	19%[46.1 µM]	2%	-2	-4%
Cc1cc(/C=C2\NC(=S)N(C)C2=O)ccc1N1CCCC1	-22%	33*	3%[46.1 µM]	18%[46.1 µM]	95*	92%
CC(C)c1nnc(NC(=O)CCc2ccccc2)s1	/	19*	/	/	28	/
COC(=O)c1cc2sc(C)cc2n1CC(=O)Nc1ccc(C)cc1Cl	-10%	/	-23%[46.1 µM]	/	/	-6%
CCc1nnc(NC(=O)NC(C)(C)C)s1	/	24*	7%	?	95	-10%
CCCN1CCc2cc(O)cc3c2C1Cc1ccc(O)c(O)c1-3 (stereo unspecified)	i	/	35µM*	/	/	-11%
Cc1nc(Nc2ccc(Cl)cc2)c2oc3ccccc3c2n1	2%	7	-4%[46.1 µM]	5%	-2	-7%
NC(=O)c1ccc(NC(=O)C#Cc2ccccc2)cc1	7.1µM*	35*	4.5µM*	2.2µM*	56*	-29%
CC(C)c1nc2ccc(C(=O)Nc3ccccc3F)cc2o1	?	/	/	15%[46.1 µM]	/	?
COc1ccc(-c2cc(-c3cc(OC)ccc3O)[nH]n2)cc1	?	45*	?	?	97*	?
Cc1cc(/C(N)=N/OC(=O)c2cccc(Cl)c2)no1	-10%	59*	?	?	111*	-6%
Fc1ccc(CNCCc2c[nH]c3ccccc23)cc1	?	-3	10µM*	-26%[46.1 µM]	-10	-13%
Cc1ccc2[nH]c3nc(SCCN4CCOCC4)nnc3c2c1	/	28*	4%	?	86*	/
SMILES	VACV mCherry inh	CHX counter	MARV entry inh	LASV entry inh	Shiga toxin inh	VACV Venus inh
Cc1nc(C2COc3ccccc3O2)sc1C(=O)O (stereo unspecified)	-10%	13*	3%	1%	71*	-8%
CC1CCCC(NC(=O)C2CCC(CNc3c(N4CCCCC4)c(=O)c3=O)CC2)C1C (stereo unspecified)	i	1	-1%[46.1 µM]	11%[46.1 µM]	-14	-17%
COC(=O)/C=c1/sc2nc3ccccc3n2c1=O	-12%	6	18%	?	-12	-4%
COc1ccc(OC)c(-c2cc(Cl)c3c(c2)CC(CNC(=O)[C@@H]2CCCN2C(C)=O)O3)c1 (stereo partly specified)	-4%	/	/	/	/	7%
O=C1CCc2cc(S(=O)(=O)NCCC(=O)NC3CCCCC3)ccc2N1	/	-2	/	/	-2	/
Cc1cc(C)cc(N(CCC#N)C(=O)COC(=O)CNC(=O)c2sc3ccccc3c2Cl)c1	-4%	/	8%	?	/	3%
O=C(CSCc1c(F)cccc1Cl)NCCc1ccccc1	/	21*	/	/	46*	/

Source: PubChem (National Center for Advancing Translational Sciences (NCATS))
